# From PubChem BioAssay (NCI)
# About 83,000 compounds went through this panel and 20% of them were active in at least one assay; those are over-represented in the sample as a whole.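 96-well plates, one dose, 48 hours. Percent growth reported; active if below 10.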 A number with no mark means an inactive call. Activity calls are given as the source filed them.
# Columns and labels:
# Assay in all cases: NCI-60 one-dose screen, 48 h (100 = growth as untreated, 0 = no growth, -100 = all killed)
# Details in all cases: 10 µM unless noted
# SK-MEL-2 melanoma = tested on: SK-MEL-2 melanoma
# EKVX NSCLC = tested on: EKVX NSCLC
# SN12C renal = tested on: SN12C renal
# UO-31 renal = tested on: UO-31 renal
# TK-10 renal = tested on: TK-10 renal
# ACHN renal = tested on: ACHN renal
# CAKI-1 renal = tested on: CAKI-1 renal
# A498 renal = tested on: A498 renal
# CCRF-CEM leukemia = tested on: CCRF-CEM leukemia
# MOLT-4 leukemia = tested on: MOLT-4 leukemia
# SR leukemia = tested on: SR leukemia
# RPMI-8226 leukemia = tested on: RPMI-8226 leukemia
# OVCAR-8 ovarian = tested on: OVCAR-8 ovarian
# OVCAR-5 ovarian = tested on: OVCAR-5 ovarian
# OVCAR-4 ovarian = tested on: OVCAR-4 ovarian
# SK-OV-3 ovarian = tested on: SK-OV-3 ovarian
# IGROV1 ovarian = tested on: IGROV1 ovarian
# OVCAR-3 ovarian = tested on: OVCAR-3 ovarian
# HS 578T breast = tested on: HS 578T breast
# NCI/ADR-RES ovarian = tested on: NCI/ADR-RES ovarian
Compound,growth (SK-MEL-2 melanoma) [%],growth (EKVX NSCLC),growth (SN12C renal),growth (UO-31 renal) [%],growth (TK-10 renal) [%],growth (ACHN renal) [%],growth (CAKI-1 renal) [%],growth (A498 renal) [%],growth (CCRF-CEM leukemia),growth (MOLT-4 leukemia),growth (SR leukemia),growth (RPMI-8226 leukemia),growth (OVCAR-8 ovarian),growth (OVCAR-5 ovarian),growth (OVCAR-4 ovarian),growth (SK-OV-3 ovarian) [%],growth (IGROV1 ovarian),growth (OVCAR-3 ovarian),growth (HS 578T breast) [%],growth (NCI/ADR-RES ovarian) [%]
CCOC(=O)c1c(C)n2c(=O)cc(C)c3c(OC(C)=O)c(OC(C)=O)cc1c32,87,93.1%,74.3%,71,96,58.3,72.2,116,3.61% (active),19.3%,17.8%,42.3%,62.2%,99.2%,34.6%,103,76.9%,6.3% (active),91.4,33
O=C1C(c2c(O)[nH]c3ncccc23)=Nc2ccccc21,43.4,30.6%,90.6%,46.2,56.4,51.5,53.7,117,88.4%,85.4%,82.5%,75.4%,84.4%,77.7%,80.4%,69.6,-40.9% (active),75.8%,72.5,82.7
CSc1nc(N)c2c(n1)NC(c1ccccc1)C1CCc3ccccc3C1=N2 (stereo not given),30.1,40.9%,65.7%,43,112,72.3,48.2,42.7,20%,27.9%,8.22% (active),36.6%,42.1%,121%,41.6%,85.8,40.4%,43.9%,62,35.8
O=C(/C=C/c1ccc(Cl)cc1)c1ccc(Nc2ccnc3cc(Cl)ccc23)cc1,54,136%,97.1%,65,111,109,76.3,108,3.01% (active),43.4%,-17% (active),-41.9% (active),85.2%,84.6%,94.7%,112,57%,86.5%,102,83.5
COc1ccc2c(c1)c(-c1nc(-c3cn(C)c4ccncc34)cs1)cn2C,112,-36.7% (active),94.2%,71.2,79.7,95,75.6,90.9,-27.9% (active),-31.1% (active),-26.1% (active),-48% (active),-3.91% (active),-16.7% (active),-3.39% (active),119,-2.51% (active),-77.6% (active),104,10.2
C=CCNc1ccc2c3c(cccc13)C(=O)N(CC=C)C2=O,116,99.2%,97.6%,71.5,97.3,84.3,72.9,89.7,83%,93.8%,74.8%,95.2%,96.3%,92%,110%,103,88.7%,107%,91.6,92.8
CC/C(=C(/c1ccc(Cl)cc1)c1ccc(OCCN2CCCCCC2)cc1)c1ccccc1,98.7,85%,77%,61.8,102,103,85.1,80.2,44.3%,68.8%,6.94% (active),48.9%,84.8%,85.2%,79.6%,114,97.3%,93.9%,89.7,90.8
Cn1ccnc1C(=O)/C=C/c1ccc(C(=O)Nc2ccccc2F)cc1,76.2,32.4%,8.08% (active),34.9,44.7,21.1,25.8,17.9,3.74% (active),12.1%,6.83% (active),9.83% (active),15.6%,18%,37.7%,51.9,13.5%,-4.52% (active),17.1,21.7
